Laboratory results published in PubChem BioAssay (NCI).
About 83,000 compounds went through this panel and 20% of them were active in at least one assay; those are over-represented in the sample as a whole.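 Interpretation: 100, growth as untreated; towards 0, rising growth inhibition; 0, no net growth; 0 to -100, cell death. Compounds scoring below 10 were considered active.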 Active and inactive are the calls of the source.

What was measured:
Experiment in all cases: NCI-60 one-dose screen, 48 h (100 = growth as untreated, 0 = no growth, -100 = all killed)
Settings in all cases: 10 µM unless noted
NCI-H23 lung = system: NCI-H23 lung
NCI-H226 lung = system: NCI-H226 lung
NCI-H322M lung = system: NCI-H322M lung
HOP-62 NSCLC = system: HOP-62 NSCLC
NCI-H460 lung = system: NCI-H460 lung
A549/ATCC NSCLC = system: A549/ATCC NSCLC
786-0 renal = system: 786-0 renal
COLO 205 colon = system: COLO 205 colon
DU-145 prostate = system: DU-145 prostate
MALME-3M melanoma = system: MALME-3M melanoma
MDA-MB-231 breast = system: MDA-MB-231 breast
RXF 393 renal = system: RXF 393 renal
SF-268 CNS = system: SF-268 CNS
SF-295 CNS = system: SF-295 CNS
SF-539 CNS = system: SF-539 CNS
UACC-257 melanoma = system: UACC-257 melanoma
M14 melanoma = system: M14 melanoma
K-562 leukemia = system: K-562 leukemia

Measured: growth

c1ccc2c(N=NSc3ncnc4nc[nH]c34)c3ccccc3nc2c1
active: NCI-H23 lung -8.68% | NCI-H226 lung -23% | NCI-H322M lung 8.38% | HOP-62 NSCLC -49.9% | NCI-H460 lung 2.58% | A549/ATCC NSCLC -24.4% | 786-0 renal -5.12% | COLO 205 colon -95.3% | DU-145 prostate 8.43% | MALME-3M melanoma -17.9% | MDA-MB-231 breast 5.25% | RXF 393 renal -20.8% | SF-268 CNS 3.15% | SF-539 CNS 5.02% | UACC-257 melanoma -13.9% | M14 melanoma -25.4%
inactive: SF-295 CNS 20.1%

CCCCCCCCCCCCC1CCC(=O)O1 (centres undefined)
inactive: NCI-H23 lung 101% | NCI-H226 lung 100% | NCI-H322M lung 74.6% | HOP-62 NSCLC 91.8% | NCI-H460 lung 107% | A549/ATCC NSCLC 87.4% | 786-0 renal 85.9% | COLO 205 colon 97.9% | DU-145 prostate 104% | K-562 leukemia 97.1% | MALME-3M melanoma 98.2% | MDA-MB-231 breast 103% | RXF 393 renal 123% | SF-268 CNS 97.1% | SF-295 CNS 105% | SF-539 CNS 89.8% | UACC-257 melanoma 107% | M14 melanoma 91.6%

CC(C)(C)c1ccc(OC(=O)Nc2ccccc2)cc1
inactive: NCI-H23 lung 103% | NCI-H226 lung 106% | NCI-H322M lung 94.4% | HOP-62 NSCLC 111% | NCI-H460 lung 111% | A549/ATCC NSCLC 99.3% | 786-0 renal 83.8% | COLO 205 colon 119% | DU-145 prostate 107% | K-562 leukemia 88% | MALME-3M melanoma 96.6% | MDA-MB-231 breast 109% | RXF 393 renal 118% | SF-268 CNS 96% | SF-295 CNS 103% | SF-539 CNS 90.5% | UACC-257 melanoma 99.5% | M14 melanoma 96.5%

CC(=O)N1N=C(C2C(=O)N(C)C(=O)N(C)C2=O)CC1c1ccccc1C(=O)O (centres undefined)
inactive: NCI-H23 lung 98.3% | NCI-H226 lung 108% | NCI-H322M lung 97.1% | HOP-62 NSCLC 97.2% | NCI-H460 lung 104% | 786-0 renal 98.2% | COLO 205 colon 108% | DU-145 prostate 103% | K-562 leukemia 87.5% | MALME-3M melanoma 104% | MDA-MB-231 breast 104% | RXF 393 renal 104% | SF-268 CNS 96.7% | SF-295 CNS 112% | SF-539 CNS 104% | UACC-257 melanoma 95.7% | M14 melanoma 96.7%

CCOC(=O)Cn1c(-c2nonc2NC(=O)c2ccccc2F)nc2ccccc21
inactive: NCI-H23 lung 76.2% | NCI-H226 lung 62.3% | NCI-H322M lung 67.3% | HOP-62 NSCLC 73.2% | NCI-H460 lung 10.2% | A549/ATCC NSCLC 24% | 786-0 renal 46.4% | COLO 205 colon 60.1% | DU-145 prostate 53.2% | K-562 leukemia 31.3% | MALME-3M melanoma 77.4% | MDA-MB-231 breast 62.8% | RXF 393 renal 64.7% | SF-268 CNS 50% | SF-539 CNS 44.7% | UACC-257 melanoma 72.1% | M14 melanoma 61.5%
active: SF-295 CNS 8.34%

O=C(Nc1cccc(Cl)c1)Nc1ccccc1Cl
inactive: NCI-H23 lung 73.1% | NCI-H226 lung 108% | NCI-H322M lung 99.8% | HOP-62 NSCLC 101% | NCI-H460 lung 86% | 786-0 renal 82.1% | COLO 205 colon 121% | DU-145 prostate 95.8% | K-562 leukemia 61.3% | MALME-3M melanoma 92% | MDA-MB-231 breast 73.8% | RXF 393 renal 117% | SF-268 CNS 91% | SF-295 CNS 80.7% | SF-539 CNS 104% | UACC-257 melanoma 86.8% | M14 melanoma 106%

NS(=O)(=O)c1ccc(CCn2c(SCC(=O)N/N=C/c3ccccc3O)nc3ccccc3c2=O)cc1
inactive: NCI-H23 lung 65.4% | NCI-H226 lung 51.1% | NCI-H322M lung 77.5% | HOP-62 NSCLC 44.4% | NCI-H460 lung 23.1% | A549/ATCC NSCLC 53.9% | 786-0 renal 41.7% | COLO 205 colon 49.9% | DU-145 prostate 42.7% | MALME-3M melanoma 62.3% | MDA-MB-231 breast 63.4% | RXF 393 renal 46.7% | SF-268 CNS 55.8% | SF-295 CNS 39.7% | SF-539 CNS 25.6% | UACC-257 melanoma 55.6% | M14 melanoma 41.5%
active: K-562 leukemia 9.2%

Cn1c(-c2ccccc2)cc(=O)n1-c1ccccc1
inactive: NCI-H23 lung 96% | NCI-H226 lung 102% | NCI-H322M lung 103% | HOP-62 NSCLC 108% | NCI-H460 lung 117% | A549/ATCC NSCLC 102% | 786-0 renal 107% | COLO 205 colon 121% | DU-145 prostate 120% | K-562 leukemia 110% | MALME-3M melanoma 113% | MDA-MB-231 breast 100% | RXF 393 renal 115% | SF-268 CNS 112% | SF-295 CNS 122% | SF-539 CNS 101% | UACC-257 melanoma 97.4% | M14 melanoma 110%

CCCCCCCCCCCCCC1=NC(C)(C)CN1C(C)C
inactive: NCI-H322M lung 55.3%
active: NCI-H23 lung -4.87% | NCI-H226 lung 2.64% | HOP-62 NSCLC -79.7% | NCI-H460 lung -52.2% | A549/ATCC NSCLC -50.2% | 786-0 renal -86.2% | COLO 205 colon -62.9% | DU-145 prostate 9.58% | K-562 leukemia -49.5% | MALME-3M melanoma -48.9% | MDA-MB-231 breast -56.7% | RXF 393 renal -65.9% | SF-268 CNS -53.5% | SF-295 CNS -52.8% | SF-539 CNS -79.2% | UACC-257 melanoma -57.5% | M14 melanoma -74.8%
